Records with an inconclusive call do not appear. The source made the active and inactive calls. How the source made its calls, unless noted: active means hit-call score of the fitted dose curve at least 0.9, where 1 is the maximum; inactive means score below 0.9.
Tests used:
[1] = target: Bile acid receptor (Homo sapiens) (UniProt Q96RI1); test: ATG_FXR_TRANS: Attagene TRANS-FACTORIAL HepG2 Assay for Farnesoid X Receptor (FXR) (AID 2282979; active means hit-call score of the fitted dose curve at least 0.9, where 1 is the maximum;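 further: hits raise reporter mRNA above DMSO so AC50 marks FXR activation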); conditions: HepG2 Attagene TRANS FXR-GAL4 reporter transcription
Sequence of Bile acid receptor (Homo sapiens) (Q96RI1 whole entry, looked up, the tested form may be a part): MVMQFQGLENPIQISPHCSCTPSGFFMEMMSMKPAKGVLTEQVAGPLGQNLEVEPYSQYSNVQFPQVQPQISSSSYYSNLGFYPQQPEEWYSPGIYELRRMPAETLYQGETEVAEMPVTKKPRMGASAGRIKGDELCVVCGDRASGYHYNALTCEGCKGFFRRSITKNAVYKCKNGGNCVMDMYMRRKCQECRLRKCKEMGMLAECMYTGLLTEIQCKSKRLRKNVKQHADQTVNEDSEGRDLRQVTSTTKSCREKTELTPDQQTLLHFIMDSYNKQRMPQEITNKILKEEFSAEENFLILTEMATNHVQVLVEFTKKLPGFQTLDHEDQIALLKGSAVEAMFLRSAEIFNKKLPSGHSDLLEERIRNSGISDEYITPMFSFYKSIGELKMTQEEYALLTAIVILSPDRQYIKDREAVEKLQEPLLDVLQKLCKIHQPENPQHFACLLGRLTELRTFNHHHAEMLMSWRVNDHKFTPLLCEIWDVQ
Outline: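 Reporter transcripts from transfected HepG2 cells were measured 24 h after dosing, using RT-PCR with capillary electrophoresis of 6-FAM-labelled fragments. The read-out reflects activity of exogenous FXR-Gal4 chimera on GAL4-UAS units, with induction relative to DMSO.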

[2] = target: Hepatocyte nuclear factor 4-alpha (Homo sapiens) (UniProt P41235); test: ATG_HNF4a_TRANS: Attagene TRANS-FACTORIAL HepG2 Assay for human Hepatocyte Nuclear Factor 4 alpha (HNF4a) (AID 2282982; active means hit-call score of the fitted dose curve at least 0.9, where 1 is the maximum); conditions: HepG2 HNF4a transactivation reporter, mRNA readout
Sequence of Hepatocyte nuclear factor 4-alpha (Homo sapiens) (P41235 whole entry, looked up): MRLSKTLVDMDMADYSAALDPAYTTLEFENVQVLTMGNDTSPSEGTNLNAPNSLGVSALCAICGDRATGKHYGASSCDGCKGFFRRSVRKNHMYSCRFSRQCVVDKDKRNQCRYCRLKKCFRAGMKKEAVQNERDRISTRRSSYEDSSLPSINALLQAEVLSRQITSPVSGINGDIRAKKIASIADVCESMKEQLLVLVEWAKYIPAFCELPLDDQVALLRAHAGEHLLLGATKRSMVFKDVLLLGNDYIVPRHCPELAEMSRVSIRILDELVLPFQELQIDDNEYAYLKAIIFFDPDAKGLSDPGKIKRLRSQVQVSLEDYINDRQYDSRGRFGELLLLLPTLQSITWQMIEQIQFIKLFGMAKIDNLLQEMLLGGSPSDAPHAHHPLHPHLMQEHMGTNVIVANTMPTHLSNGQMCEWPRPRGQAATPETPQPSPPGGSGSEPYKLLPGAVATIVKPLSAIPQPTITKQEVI
Outline: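 Transient MRTU transfection of HepG2, 24 h dosing. Readout: reporter mRNA via RT-PCR + capillary electrophoresis, fluorescence; activity fit upward relative to DMSO control.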

[3] = ATG_M_32_TRANS: Attagene TRANS-FACTORIAL HepG2 Assay for M32 Transcription Factor (Internal Marker) (AID 2282984; active means hit-call score of the fitted dose curve at least 0.9, where 1 is the maximum;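 further: transcript level of a background control reporter unit measured by RT-PCR and capillary electrophoresis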); conditions: HepG2 Attagene TRANS M32 internal marker reporter
Outline: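 Read-out: fluorescent reporter cDNA fragments resolved by capillary electrophoresis after RT-PCR of total RNA. Transfected HepG2 cells were exposed to chemical for 24 h. Activity scored in the positive direction relative to DMSO.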

[4] = target: Transcriptional activator Myb (Homo sapiens) (UniProt P10242); test: ATG_Myb_CIS: Attagene CIS-FACTORIAL HepG2 Assay for human Myeloblastosis (Myb) Proto-Oncogene Transcription Factor (AID 2282986); conditions: HepG2 Attagene CIS-FACTORIAL Myb reporter transcription; actives raise or lower the signal
Sequence of Transcriptional activator Myb (Homo sapiens) (P10242 whole entry, looked up): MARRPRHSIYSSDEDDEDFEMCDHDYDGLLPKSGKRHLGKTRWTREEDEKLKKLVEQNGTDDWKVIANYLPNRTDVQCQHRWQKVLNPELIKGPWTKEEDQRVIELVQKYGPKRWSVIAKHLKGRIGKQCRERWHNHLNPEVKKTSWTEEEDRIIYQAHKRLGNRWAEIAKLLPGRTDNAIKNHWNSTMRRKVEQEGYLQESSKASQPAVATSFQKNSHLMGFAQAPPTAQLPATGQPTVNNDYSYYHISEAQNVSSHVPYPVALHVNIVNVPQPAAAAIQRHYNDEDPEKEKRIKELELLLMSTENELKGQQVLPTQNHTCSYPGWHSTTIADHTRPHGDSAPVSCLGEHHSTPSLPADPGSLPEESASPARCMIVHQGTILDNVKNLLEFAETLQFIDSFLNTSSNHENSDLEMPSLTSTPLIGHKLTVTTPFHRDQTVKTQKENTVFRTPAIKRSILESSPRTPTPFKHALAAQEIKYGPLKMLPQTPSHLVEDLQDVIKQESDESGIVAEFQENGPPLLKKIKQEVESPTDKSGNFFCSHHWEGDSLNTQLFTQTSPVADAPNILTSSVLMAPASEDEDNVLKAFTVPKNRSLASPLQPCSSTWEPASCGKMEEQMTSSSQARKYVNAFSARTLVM
Outline: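 After 24 h of compound dosing, total RNA from transfected HepG2 cells is reverse-transcribed and the reporter sequences amplified, labeled and separated by capillary electrophoresis. Values come from bidirectional fitting against DMSO.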

[5] = target: Nuclear respiratory factor 1 (Homo sapiens) (UniProt Q16656); test: ATG_NRF1_CIS: Attagene CIS-FACTORIAL HepG2 Assay for human Nuclear Respiratory Factor 1 (NRF1) Orphan Gene (AID 2282987); conditions: HepG2 NRF1 cis-element reporter, Attagene multiplex; actives raise or lower the signal
Sequence of Nuclear respiratory factor 1 (Homo sapiens) (Q16656 whole entry, looked up): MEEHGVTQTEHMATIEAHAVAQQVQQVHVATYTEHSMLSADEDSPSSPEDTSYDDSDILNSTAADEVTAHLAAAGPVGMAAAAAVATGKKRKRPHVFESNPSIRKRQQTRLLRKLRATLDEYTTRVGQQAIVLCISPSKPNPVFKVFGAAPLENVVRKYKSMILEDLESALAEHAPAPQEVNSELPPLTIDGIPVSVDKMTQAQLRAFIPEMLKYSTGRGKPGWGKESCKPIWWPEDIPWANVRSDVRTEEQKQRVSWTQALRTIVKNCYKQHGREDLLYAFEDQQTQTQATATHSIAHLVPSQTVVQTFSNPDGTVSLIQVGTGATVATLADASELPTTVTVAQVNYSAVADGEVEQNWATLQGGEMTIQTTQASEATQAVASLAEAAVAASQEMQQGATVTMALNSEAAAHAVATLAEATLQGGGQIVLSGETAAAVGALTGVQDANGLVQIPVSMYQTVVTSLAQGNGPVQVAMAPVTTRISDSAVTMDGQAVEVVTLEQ
Outline: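 Measured: fluorescent reporter-specific RT-PCR products from transfected HepG2 cells, separated by capillary electrophoresis. Exposure lasted 24 h. Analysis used bidirectional curve fitting with DMSO as negative control.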

[6] = ATG_NFI_CIS: Attagene CIS-FACTORIAL HepG2 Assay for human Nuclear Factor I (NFI) (AID 2282989); conditions: HepG2 cis-regulatory reporter, NFI response element transcription; actives raise or lower the signal
Outline: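 Multiplexed cis-reporter system in human HepG2 cells reports native TF activity as reporter mRNA induction 24 h post-dose. Fragments labelled with 6-FAM, HpaI-digested and resolved by capillary electrophoresis; activity fitted both directions versus DMSO.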

[7] = target: Myc proto-oncogene protein (Homo sapiens) (UniProt P01106); test: ATG_Myc_CIS: Attagene CIS-FACTORIAL HepG2 Assay for human Myelocytomatosis (Myc) Proto-Oncogene Transcription Factor (AID 2282990); conditions: HepG2, Attagene cis-reporter transcription factor activity; actives raise or lower the signal
Sequence of Myc proto-oncogene protein (Homo sapiens) (P01106 whole entry, looked up, the tested form may be a part): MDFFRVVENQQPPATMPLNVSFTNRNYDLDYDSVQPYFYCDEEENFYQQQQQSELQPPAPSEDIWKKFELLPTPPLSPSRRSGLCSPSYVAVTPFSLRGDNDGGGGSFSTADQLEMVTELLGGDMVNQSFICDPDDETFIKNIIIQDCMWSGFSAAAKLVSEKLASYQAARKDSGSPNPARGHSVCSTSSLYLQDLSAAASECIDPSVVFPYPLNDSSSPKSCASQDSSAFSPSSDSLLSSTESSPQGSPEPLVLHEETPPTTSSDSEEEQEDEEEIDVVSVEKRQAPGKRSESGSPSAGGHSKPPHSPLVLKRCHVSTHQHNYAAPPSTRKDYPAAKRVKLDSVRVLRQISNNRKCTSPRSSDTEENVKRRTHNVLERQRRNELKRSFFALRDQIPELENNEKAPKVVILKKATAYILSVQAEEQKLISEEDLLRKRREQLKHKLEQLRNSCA
Outline: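 Fluorescence intensity of reporter-specific cDNA fragments, separated by capillary electrophoresis, gives the signal. Transfected HepG2 cells carrying cis-promoter reporter constructs are incubated with compound for 24 h; DMSO serves as baseline.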

[8] = ATG_NRF2_ARE_CIS: Attagene CIS-FACTORIAL HepG2 Assay for human Nuclear Factor Erythroid 2 Related Factor 2 (NFR2) response to Antioxidant Response Elements (ARE) (AID 2282992); conditions: HepG2 Attagene ARE/NRF2 reporter, transcription factor activity; actives raise or lower the signal
Outline: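 Endogenous transcription factor activity in human liver HepG2 cells is tracked via a cis-element-driven reporter within a multiplexed set. mRNA induction is read by RT-PCR and capillary electrophoresis after 24 h, with DMSO as baseline.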

[9] = ATG_Oct_MLP_CIS: Attagene CIS-FACTORIAL HepG2 Assay for human Octamer-Binding Transcription Factor (Oct) (AID 2282993); conditions: HepG2 Attagene cis-factorial Oct reporter, mRNA; actives raise or lower the signal
Outline: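 After 24 h compound exposure, transfected HepG2 cells were lysed for total RNA; reporter-specific cDNA was PCR-amplified, fluorescently labelled and sized by capillary electrophoresis. Bidirectional curve fitting used DMSO as baseline.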

[10] = target: Cellular tumor antigen p53 (Homo sapiens) (UniProt P04637); test: ATG_p53_CIS: Attagene CIS-FACTORIAL HepG2 Assay for human p53 Transcription Factor (AID 2282994); conditions: HepG2 p53 cis-element reporter, Attagene mRNA; actives raise or lower the signal
Sequence of Cellular tumor antigen p53 (Homo sapiens) (P04637 whole entry, looked up, the tested form may be a part): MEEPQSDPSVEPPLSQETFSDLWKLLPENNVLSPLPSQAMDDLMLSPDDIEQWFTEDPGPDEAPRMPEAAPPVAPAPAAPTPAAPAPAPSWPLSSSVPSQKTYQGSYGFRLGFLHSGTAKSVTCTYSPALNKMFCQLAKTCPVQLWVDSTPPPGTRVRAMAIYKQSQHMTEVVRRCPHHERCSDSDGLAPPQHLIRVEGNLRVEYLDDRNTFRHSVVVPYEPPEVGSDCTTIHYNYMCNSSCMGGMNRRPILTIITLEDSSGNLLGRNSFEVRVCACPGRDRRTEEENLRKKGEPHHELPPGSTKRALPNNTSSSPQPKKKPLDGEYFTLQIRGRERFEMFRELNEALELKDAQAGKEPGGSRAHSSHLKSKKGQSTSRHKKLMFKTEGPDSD
Outline: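 Steps: transfect HepG2 with multiplexed cis reporter constructs; dose chemicals 24 h; extract RNA, reverse-transcribe, PCR-amplify reporter sequences; FAM-label, HpaI-digest, resolve fragments by CE. Activity fitted both directions relative to DMSO.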

[11] = target: Oxysterols receptor LXR-beta (Homo sapiens) (UniProt P55055); test: ATG_LXRb_TRANS: Attagene TRANS-FACTORIAL HepG2 Assay for human Liver X Receptor beta (LXRb) (AID 2282981; active means hit-call score of the fitted dose curve at least 0.9, where 1 is the maximum); conditions: HepG2 Attagene TRANS GAL4-LXRb reporter, mRNA
Sequence of Oxysterols receptor LXR-beta (Homo sapiens) (P55055 whole entry, looked up, the tested form may be a part): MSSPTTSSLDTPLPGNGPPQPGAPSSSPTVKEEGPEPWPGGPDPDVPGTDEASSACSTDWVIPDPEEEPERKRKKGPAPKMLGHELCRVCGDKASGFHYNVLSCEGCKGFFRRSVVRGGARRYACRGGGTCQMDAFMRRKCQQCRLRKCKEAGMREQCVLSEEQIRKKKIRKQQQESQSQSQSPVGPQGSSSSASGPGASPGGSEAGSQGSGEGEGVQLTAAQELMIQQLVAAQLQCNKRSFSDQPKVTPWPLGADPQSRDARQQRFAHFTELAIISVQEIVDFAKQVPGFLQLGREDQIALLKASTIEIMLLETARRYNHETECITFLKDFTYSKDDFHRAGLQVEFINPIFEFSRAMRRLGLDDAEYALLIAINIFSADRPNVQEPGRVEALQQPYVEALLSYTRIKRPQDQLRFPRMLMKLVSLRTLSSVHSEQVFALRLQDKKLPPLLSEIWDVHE
Outline: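 Readout: fluorescent reporter mRNA fragments resolved by capillary electrophoresis after RT-PCR. System: transiently transfected human HepG2, exogenous LXRb-Gal4 chimera driving GAL4-UAS reporter, 24 h dosing. Activity fitted upward against DMSO baseline.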

[12] = target: Nuclear receptor subfamily 4 group A member 2 (Homo sapiens) (UniProt P43354); test: ATG_NURR1_TRANS: Attagene TRANS-FACTORIAL HepG2 Assay for human Nuclear Receptor Related Protein 1 (NURR1) (AID 2282985; active means hit-call score of the fitted dose curve at least 0.9, where 1 is the maximum); conditions: HepG2 Attagene TRANS reporter, mRNA readout
Sequence of Nuclear receptor subfamily 4 group A member 2 (Homo sapiens) (P43354 whole entry, looked up, the tested form may be a part): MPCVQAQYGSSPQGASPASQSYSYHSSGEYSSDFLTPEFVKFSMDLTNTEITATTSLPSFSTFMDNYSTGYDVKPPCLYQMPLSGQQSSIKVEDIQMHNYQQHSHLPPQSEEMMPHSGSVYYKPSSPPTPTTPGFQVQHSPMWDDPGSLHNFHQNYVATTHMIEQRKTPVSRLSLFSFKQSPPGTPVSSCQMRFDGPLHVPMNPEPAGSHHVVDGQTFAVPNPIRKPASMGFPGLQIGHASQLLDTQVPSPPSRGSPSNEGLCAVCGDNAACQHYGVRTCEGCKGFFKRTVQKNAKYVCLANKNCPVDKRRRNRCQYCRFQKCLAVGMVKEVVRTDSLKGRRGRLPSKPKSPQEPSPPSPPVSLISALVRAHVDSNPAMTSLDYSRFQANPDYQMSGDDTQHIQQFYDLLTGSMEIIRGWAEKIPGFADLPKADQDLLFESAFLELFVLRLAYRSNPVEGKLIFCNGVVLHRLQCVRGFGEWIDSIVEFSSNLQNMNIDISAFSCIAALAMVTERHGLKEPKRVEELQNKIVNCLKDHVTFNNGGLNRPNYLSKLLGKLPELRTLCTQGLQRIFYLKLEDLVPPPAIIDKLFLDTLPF
Outline: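 Read-out: reporter mRNA induction by RT-PCR plus capillary electrophoresis with fluorescence detection, after 24 h dosing of transfected HepG2 cells. Exogenous NR-Gal4 chimera activity drives GAL4-UAS reporter; activity fitted upward versus DMSO.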

[13] = ATG_NF_kB_CIS: Attagene CIS-FACTORIAL HepG2 Assay for human Nuclear Factor Kappa B (NF-kB) (AID 2282991); conditions: HepG2 Attagene cis-factorial NF-kB reporter mRNA; actives raise or lower the signal
Outline: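 Fluorescence of labelled RT-PCR products separated by capillary electrophoresis gives reporter mRNA levels from transfected HepG2 cells exposed 24 h; values are fitted in both directions relative to DMSO.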

[14] = ATG_M_06_TRANS: Attagene TRANS-FACTORIAL HepG2 Assay for M06 Transcription Factor (Internal Marker) (AID 2282983; active means hit-call score of the fitted dose curve at least 0.9, where 1 is the maximum); conditions: HepG2 Attagene TRANS M06 internal marker reporter
Outline: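 Background-control reporter readout: after 24 h chemical exposure of transiently transfected HepG2 (GAL4-UAS reporter units), mRNA quantified by RT-PCR with fluorescent labeling and capillary electrophoresis. Gain-of-signal fitting against DMSO baseline.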

Measured: outcome

CCCCO
not listed: [11] | [12] | [13] | [14]
inactive: all other assays above

Cc1ccc(C=O)cc1
not listed: [2] | [3] | [14]
inactive: all other assays above

Cc1ncc([N+](=O)[O-])n1C
not listed: [2] | [3] | [12] | [13] | [14]
inactive: all other assays above

OCc1cccnc1
not listed: [10] | [11] | [14]
inactive: all other assays above

CCCC(=O)C(C)=O
not listed: [2] | [3] | [11] | [12]
inactive: all other assays above

CC(=O)Nc1ccc(C)cc1C
not listed: [11] | [12] | [14]
inactive: all other assays above

— PubChem BioAssay (EPA / NIEHS)
